Source: PubChem BioAssay AID1159580 (chemical genetic matrix, 2015)
Among all 5,500 compounds or so, about 2,000 (36%) were called active. Not shown: some 18% with an inconclusive outcome. No stated cut-off is given here; in the data, active means normalized growth mostly below about 0.91 (no sharp cut-off); inconclusive means no clear call, values can overlap the other calls; inactive means mostly above about 0.92. The list shows a part of the results.

Experiment: chemical genetic growth profiling, strain panel (AID 1159580);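 further: tested at 20 µM; growth read once vehicle control cultures reached saturation at 30 °C; 1 = growth at the plate median or of vehicle wells; lower values mean less growth of the strain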
Details: growth OD

Measured: normalized growth

O=C(O)c1ccccc1OP(=O)(O)O
inactive: S. cerevisiae deletion strains, locus YJR066W, strain TOR1, hits give low values 0.875 | S. cerevisiae deletion strains, locus YKL009W, strain mrt4, hits give low values 0.997 | S. cerevisiae deletion strains, locus YKL068W, hits give low values 0.988 | S. cerevisiae deletion strains, locus YKL085W, strain MDH1 (second series), hits give low values 0.986 | S. cerevisiae deletion strains, locus YKL085W, strain MDH1, hits give low values 0.986 | S. cerevisiae deletion strains, locus YKL160W, strain elf1, hits give low values 0.981 | S. cerevisiae deletion strains, locus YKL190W, strain CNB1, hits give low values 1 | S. cerevisiae deletion strains, locus YKR001C, strain vps1, hits give low values 0.984 | S. cerevisiae deletion strains, locus YKR026C, strain gcn3, hits give low values 1.01 | S. cerevisiae deletion strains, locus YKR091W, strain srl3, hits give low values 1 | S. cerevisiae deletion strains, locus YLL001W, strain dnm1, hits give low values 1.03 | S. cerevisiae deletion strains, locus YLL026W, hits give low values 1 | S. cerevisiae deletion strains, locus YLL041C, strain sdh2, hits give low values 0.992 | S. cerevisiae deletion strains, locus YLR027C, strain aat2, hits give low values 1 | S. cerevisiae deletion strains, locus YLR039C, strain RIC1, hits give low values 1.01 | S. cerevisiae deletion strains, locus YLR058C, strain SHM2, hits give low values 1.02 | S. cerevisiae deletion strains, locus YLR102C, strain apc9, hits give low values 0.992 | S. cerevisiae deletion strains, locus YLR113W, strain HOG1, hits give low values 0.967 | S. cerevisiae deletion strains, locus YLR221C, strain rsa3, hits give low values 0.995 | S. cerevisiae deletion strains, locus YLR258W, strain gsy2, hits give low values 1.02 | S. cerevisiae deletion strains, locus YLR262C, strain YPT6 (second series), hits give low values 0.995 | S. cerevisiae deletion strains, locus YLR262C, strain YPT6, hits give low values 1.05 | S. cerevisiae deletion strains, locus YLR268W, strain sec22, hits give low values 1.01 | S. cerevisiae deletion strains, locus YLR320W, strain mms22, hits give low values 1.02 | S. cerevisiae deletion strains, locus YLR330W, strain CHS5, hits give low values 1.01 | S. cerevisiae deletion strains, locus YLR342W, strain FKS1 (second series), hits give low values 1 | S. cerevisiae deletion strains, locus YLR342W, strain FKS1, hits give low values 1 | S. cerevisiae deletion strains, locus YLR357W, strain rsc2, hits give low values 1.03 | S. cerevisiae deletion strains, locus YLR370C, strain arc18, hits give low values 1.01 | S. cerevisiae deletion strains, locus YLR371W, strain rom2, hits give low values 0.987 | S. cerevisiae deletion strains, locus YLR384C, strain iki3, hits give low values 1.01 | S. cerevisiae deletion strains, locus YLR418C, strain cdc73, hits give low values 0.994 | S. cerevisiae deletion strains, locus YML016C, strain PPZ1, hits give low values 1.01 | S. cerevisiae deletion strains, locus YML032C, strain rad52, hits give low values 0.997 | S. cerevisiae deletion strains, locus YML120C, strain ndi1, hits give low values 1 | S. cerevisiae deletion strains, locus YML124C, strain tub3, hits give low values 0.996 | S. cerevisiae deletion strains, locus YMR058W, strain fet3, hits give low values 1.01 | S. cerevisiae deletion strains, locus YMR078C, strain ctf18, hits give low values 0.988 | S. cerevisiae deletion strains, locus YMR125W, strain sto1, hits give low values 1.02 | S. cerevisiae deletion strains, locus YMR129W, hits give low values 1 | S. cerevisiae deletion strains, locus YMR205C, strain PFK2, hits give low values 1.03 | S. cerevisiae deletion strains, locus YMR223W, strain ubp8, hits give low values 0.993 | S. cerevisiae deletion strains, locus YMR231W, strain pep5, hits give low values 1 | S. cerevisiae deletion strains, locus YMR263W, strain SAP30, hits give low values 1.02 | S. cerevisiae deletion strains, locus YMR307W, strain GAS1, hits give low values 1 | S. cerevisiae deletion strains, locus YNL067W, strain RPL9B, hits give low values 1.01 | S. cerevisiae deletion strains, locus YNL071W, strain lat1, hits give low values 1.01 | S. cerevisiae deletion strains, locus YNL183C, strain NPR1, hits give low values 0.872 | S. cerevisiae deletion strains, locus YNL209W, strain ssb2, hits give low values 1 | S. cerevisiae deletion strains, locus YNL233W, strain BNI4, hits give low values 1.02 | S. cerevisiae deletion strains, locus YNL248C, strain rpa49, hits give low values 0.971 | S. cerevisiae deletion strains, locus YNL250W, strain rad50, hits give low values 0.983 | S. cerevisiae deletion strains, locus YNL271C, strain bni1, hits give low values 0.981 | S. cerevisiae deletion strains, locus YNL298W, strain CLA4, hits give low values 0.982 | S. cerevisiae deletion strains, locus YNL307C, strain MCK1, hits give low values 0.986 | S. cerevisiae deletion strains, locus YNL322C, strain KRE1 (second series), hits give low values 0.983 | S. cerevisiae deletion strains, locus YNR049C, strain mso1, hits give low values 1 | S. cerevisiae deletion strains, locus YNR052C, strain pop2, hits give low values 0.999 | S. cerevisiae deletion strains, locus YOL006C, strain TOP1, hits give low values 1.03 | S. cerevisiae deletion strains, locus YOL012C, strain htz1 0.778 | S. cerevisiae deletion strains, locus YOL147C, strain pex11, hits give low values 1 | S. cerevisiae deletion strains, locus YOR001W, strain rrp6, hits give low values 0.976 | S. cerevisiae deletion strains, locus YOR061W, strain CKA2, hits give low values 1.01 | S. cerevisiae deletion strains, locus YOR069W, strain VPS5, hits give low values 1.01 | S. cerevisiae deletion strains, locus YOR070C, strain gyp1, hits give low values 0.998 | S. cerevisiae deletion strains, locus YOR080W, strain dia2, hits give low values 1.01 | S. cerevisiae deletion strains, locus YOR083W, strain WHI5, hits give low values 0.969 | S. cerevisiae deletion strains, locus YOR106W, strain vam3, hits give low values 0.983 | S. cerevisiae deletion strains, locus YOR136W, strain idh2, hits give low values 0.994 | S. cerevisiae deletion strains, locus YOR144C, strain elg1, hits give low values 0.991 | S. cerevisiae deletion strains, locus YOR184W, strain ser1, hits give low values 1 | S. cerevisiae deletion strains, locus YOR231W, strain MKK1, hits give low values 0.981 | S. cerevisiae deletion strains, locus YOR265W, strain rbl2, hits give low values 0.997 | S. cerevisiae deletion strains, locus YOR270C, strain vph1, hits give low values 1.01 | S. cerevisiae deletion strains, locus YOR290C, strain snf2, hits give low values 0.983 | S. cerevisiae deletion strains, locus YOR316C, strain cot1, hits give low values 0.99 | S. cerevisiae deletion strains, locus YPL051W, strain arl3, hits give low values 0.991 | S. cerevisiae deletion strains, locus YPL055C, strain LGE1, hits give low values 1.03 | S. cerevisiae deletion strains, locus YPL078C, strain atp4, hits give low values 0.968 | S. cerevisiae deletion strains, locus YPL106C, strain sse1, hits give low values 1.01 | S. cerevisiae deletion strains, locus YPL240C, strain hsp82, hits give low values 1 | S. cerevisiae deletion strains, locus YPL241C, strain CIN2, hits give low values 1.01 | S. cerevisiae deletion strains, locus YPL256C, strain CLN2, hits give low values 0.948 | S. cerevisiae deletion strains, locus YPR119W, strain clb2, hits give low values 0.993 | S. cerevisiae deletion strains, locus YPR141C, strain kar3, hits give low values 0.98 | S. cerevisiae deletion strains, locus YPR163C, strain tif3, hits give low values 0.989 | S. cerevisiae deletion strains, locus YPR167C, strain met16, hits give low values 0.986 | S. cerevisiae deletion strains, strain wtn01, hits give low values 1.02 | S. cerevisiae strains, strain wild type, hits give low values 1.01
